Screens (PubChem BioAssay)
GLP-1R agonist: qHTS of GLP-1 Receptor Agonists; Potency, µM (titrated, usually from 45.6 µM), inactives show top-dose activation, hits mostly activators; AID 624172, 2012; Glucagon-like peptide 1 receptor (Homo sapiens), P43220; HEK293 GLP-1R CRE-luciferase, luminescence, 4-6 h; cells express a hypersensitive GLP-1R form; 380,000 tested, 0.007% active; note: potency is the fitted concentration of half-maximal effect; % of control where 0% means no effect
Target sequence (P43220 whole entry, looked up): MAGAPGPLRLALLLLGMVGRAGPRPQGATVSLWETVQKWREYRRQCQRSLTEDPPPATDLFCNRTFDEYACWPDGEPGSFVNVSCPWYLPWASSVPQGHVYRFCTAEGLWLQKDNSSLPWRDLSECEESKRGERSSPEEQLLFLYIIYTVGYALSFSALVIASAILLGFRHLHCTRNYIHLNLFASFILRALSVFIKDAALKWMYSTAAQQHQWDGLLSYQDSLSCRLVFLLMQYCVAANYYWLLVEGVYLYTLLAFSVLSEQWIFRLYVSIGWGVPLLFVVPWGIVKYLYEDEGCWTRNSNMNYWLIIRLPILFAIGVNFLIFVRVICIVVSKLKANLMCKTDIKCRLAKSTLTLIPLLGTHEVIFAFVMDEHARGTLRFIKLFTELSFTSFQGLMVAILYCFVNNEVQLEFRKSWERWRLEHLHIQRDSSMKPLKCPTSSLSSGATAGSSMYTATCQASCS
TRHR PAM: qHTS for Small Molecule Agonists and Allosteric Enhancers of Human TRH Receptor: Primary Screen for Enhancers; Thyrotropin-releasing hormone receptor (Homo sapiens), P34981; AID 493056, 2011; 360,000 tested, 0.66% active; enhancement, % at 2 µM; TRHR cells, fluo-8 calcium fluorescence, EC20 TRH enhancement; in the data active = enhancement above about 30%; note: 0% is about no effect
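Enhancer read-out: after compound pinning and an initial kinetic agonist-mode read, an EC20 of TRH (10 nM final) was injected and fluo-8 calcium signal (Ex 480/Em 530) followed at 1 s/cycle for 100 cycles in TRHR-expressing cells.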
PTHR1 ag: qHTS for PTHR1 Agonists: Primary Screen. AID 743266, 2014. Parathyroid hormone/parathyroid hormone-related peptide receptor (Homo sapiens), Q03431. Potency, µM (titrated, usually from 115 µM), for inactives: at the highest dose activation, most hits filed as activators. HEK293 GP2 PTHR1 cells, GloSensor cAMP luminescence, 1 h. 410,000 tested, 0.075% active; note: potency is the fitted concentration of half-maximal effect; nearly all actives have a fitted effect of over 55% in size
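HEK-293-derived GP2 cells expressing PTHR1 and a GloSensor cAMP reporter, 3,000/well, plated overnight, given luciferin plus IBMX (each 0.5 mM as added) for 1 h at 37 °C, then compound for 1 h at 37 °C. Luminescence was read after 15 min at room temperature.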
GLP-1R inv ag: qHTS of GLP-1 Receptor Inverse Agonists (Inhibition Mode). HEK293 GLP-1R CRE-luciferase, luminescence, 24 h; GLP-1R form is constitutively active. AID 624417, 2012. Glucagon-like peptide 1 receptor (Homo sapiens), P43220. 410,000 tested, 1.6% active. Potency, µM (doses to about 38.3 µM), inactives show at the highest dose activity change, negative = inhibition, hits mostly inhibitors; note: potency is the fitted concentration of half-maximal effect; % is set by controls: 0 for no effect and ±100 for the full control effect; nearly all actives have a fitted effect of over 55% in size
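Seeding at 200 cells/uL, 12 h culture, 24 hr compound treatment, then luciferase reagent and a luminescence read; cells are HEK293 stably expressing a constitutively active GLP-1R plus cAMP-responsive luciferase.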
TRHR agonist: qHTS for Small Molecule Agonists and Allosteric Enhancers of Human TRH Receptor: Primary Screen for Agonists; TRHR cells, calcium flux fluo-8, FDSS agonist mode; Thyrotropin-releasing hormone receptor (Homo sapiens), P34981; 360,000 tested, 0.18% active; activation, % at 2 µM; in the data active = activation above about 30%; note: 0% is about no effect
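Steps: seed TRHR cells overnight; add fluo-8 no-wash Ca dye, RT 30 min–1.5 h; record 10 s baseline; pin-transfer compounds; monitor fluorescence 1 cycle/s for the agonist window. Calcium increases flag candidate agonists.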
HEK293 tox: qHTS of GLP-1 Receptor Inverse Agonists: Cytotox Screen. AID 624418, 2012. 410,000 tested, 0.13% active. HEK293 cAMP-luciferase reporter cells, luminescence, 24 h. Potency, µM (titrated, usually from 38.3 µM), inactives show at the highest dose activity change, negative = inhibition, actives largely listed as inhibitors;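 note: loss of luciferase light is scored as toxicity; potency is the fitted concentration of half-maximal effect; % is set by controls: 0 for no effect and ±100 for the full control effect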
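Step one: seed cells (200 cells/uL, DMEM with 10% Nu serum, 1% pen-strep). Step two: 12-hour incubation at 37 deg C. Step three: pin 23 nL compound, incubate 24 hr. Step four: add luciferase reagent, read luminescence 12 min later.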
* hit, by the source's call; i = inactive; ? = inconclusive; . = not tested or not shown; [ ] = remark or other dose. Most compounds without a hit are left out; they make up all but 2.4% or so of the library. Unless noted, calls come from the whole dose curve; as a rule, active = well fitted curve in the direction sought with a large enough effect; inconclusive = small, poorly fitted or top-dose-only effect, or another doubt; inactive = no such curve, though single readings can be large; an effect the other way counts as inactive or inconclusive.

SMILES	GLP-1R agonist	TRHR PAM	PTHR1 ag	GLP-1R inv ag	TRHR agonist	HEK293 tox
NS(=O)(=O)c1ccc(NC(=O)c2ccc(-c3ccccc3)cc2)cc1	0%	-3	6%	3%	0	6%
COc1ccc(S(=O)(=O)NCC(c2ccco2)N2CCc3ccccc32)cc1 (stereo not given)	-1%	2	-30%	6.3µM*	-1	-7%
COc1ccc(NC(=O)[C@H](Cc2c[nH]c3ccccc23)NC(=O)[C@@H]2Cc3ccccc3CN2)cc1	0%	5	-14%	5.6µM*	1	-10%
Cc1ccc(C)c(S(=O)(=O)N2C(=S)NC(=O)C2C(C)C)c1 (stereo not given)	-15%	3	-15%	3%	0	19%
O=C(CSc1ncc(-c2ccccc2)nn1)NCc1ccco1	0%	8	i	20%	0	-19%
OC(c1ccccc1)(c1ccccc1)C1CCN(CCCOc2ccc3c(c2)CCCC3)CC1	-30%	.	-27%	7.9µM*	.	?
CCOc1ccc(-c2c(C(=O)N/N=C/c3cccs3)nnn2-c2nonc2N)cc1	0%	20	16%	-30%	3	-21%
CC1(C(=O)N(Cc2ccccc2)Cc2ccccc2)CC1(Br)Br (stereo not given)	-7%	-5	-58%	4µM*	0	5%
COC(=O)Cn1c(CN2CCN(c3ccc(OC)cc3)CC2)nc2c1c(=O)[nH]c(=O)n2C	.	2	-13%	-5%	1	0%
Cc1cc(C)cc(-n2c(C)nc3cc(C(=O)NCc4ccccc4Cl)ccc32)c1	.	5	i	11µM*	0	?
CCCCC(=O)OCC(=O)c1[nH]c(C)c(C(C)=O)c1C	5%	35*	-7%	10%	0	-7%
Cc1ccc(NC(=O)CSc2nccn2Cc2ccco2)cc1	2%	-2	-23%	-16%	3	-7%
Cc1ccc(SCCNC(=O)CN(c2ccccc2)S(=O)(=O)N(C)C)cc1	-2%	3	0%	-22%	-1	3%
CCOC(=O)C1CCCCN1Cc1cccc(OCc2ccccc2)c1 (stereo not given)	-6%	-1	-10%	10µM*	0	5%
COc1cc(-c2cc(C(=O)Nc3ccc(S(=O)(=O)NCc4ccco4)cc3)c3ccccc3n2)cc(OC)c1OC	2%	1	i	2µM*	1	-11%
C/C(=N\NC(=O)c1ccccc1)c1ccccc1Br	9%	-3	i	?	0	5µM*
c1ccc2cc(CSCc3nc4ccccc4[nH]3)ccc2c1	-2%	-3	-17%	10µM*	0	?
COc1ccc(CCNC(=O)c2ccc3c(Cl)c4c(nc3c2)CCCC4)cc1OC	1%	3	-26%	-15%	0	-18%
CCCc1ccc(C(=O)/C=C/N(C)C)cc1	-6%	-2	-58%	-35%	0	9%
O=C(Cc1cccc(NC(=O)C2CCCN(C(=O)C3CCC3)C2)c1)Nc1cccc(C(=O)N2CCCCC2)c1 (stereo not given)	-1%	.	-7%	0%	.	-8%
Cc1sc(-n2cccc2)c(C(C)NC(=O)Nc2cccc(C(F)(F)F)c2)c1C (stereo not given)	.	4	-46%	8.9µM*	0	-7%
COc1ccc(-c2sc3ccc(N4CCOCC4)cc3c2C#CCCO)cc1	17%	.	-48%	-21%	.	?
CCOC(=O)c1ccc(NC(=O)c2cc3c([nH]c2=O)CC(c2ccccc2)CC3=O)cc1 (stereo not given)	.	6	-4%	-4%	0	-2%
